Assay results from PubChem BioAssay (NCATS).
Several values for one entry are separate records, joined by “and”; a condition that tells them apart may be missing. Equal entries are not always repeated. Inconclusive results are not listed. Activity calls are given as the source filed them. Calls come from the whole dose curve; as a rule, active = well fitted curve in the direction sought with a large enough effect; inconclusive = small, poorly fitted or top-dose-only effect, or another doubt; inactive = no such curve, though single readings can be large or run the other way. Where a SMILES comes first, the peptide text is derived from it. Bridges are numbered along the chain shown (N, C = ends). [ ]: non-standard residue; d: D form. The star is where a group is joined. X1 = CC[C@@H](C)[C@@H](N)C1=N[C@H](C(=O)*)CS1; d(aIle) = CC[C@H](C)[C@@H](N)C(=O)O; dOrn = NCCC[C@@H](N)C(=O)O

Test: qHTS Assay for Identifying Gametocytocidal Compounds (AID 743244);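 note: actives lower the fluorescent signal which means gametocytes are killed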
Conditions: P. falciparum 3D7 stage III-V gametocytes, alamarBlue, 72 h; max response: active compounds read low
Outline: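 Stage III-V P. falciparum 3D7 gametocytes, 20,000 per well, were exposed to compounds for 72 h at 37C, 5% CO2. AlamarBlue was then added for 24 h and viability was read as fluorescence at Ex 525/Em 598 nm.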
% is set by controls: 0 for no effect and ±100 for the full control effect.

Q: With `CO[C@H]1C=CO[C@@]2(C)Oc3c(C)c(O)c4c(O)c(cc(O)c4c3C2=O)NC(=O)/C(C)=C\C=C/[C@H](C)[C@H](O)[C@@H](C)[C@@H](O)[C@@H](C)[C@H](OC(C)=O)[C@@H]1C` as the molecule, how does the max response read?
A: -6.86% (inactive)

Q: Which max response does the source give for `CC(C)CCCC(C)NC(C)C` (stereo not drawn) here?
A: 15.9% (inactive)

Q: Which max response does the source give for `Cc1ccc(C(C)(C)c2ccc(C)cc2)cc1` here?
A: 17% (inactive)

Q: Which max response does the source give for `COC(=O)CCC[N+](C)(C)C` here?
A: -8.11% (inactive)

Q: With `O=C1c2ccccc2C(=O)c2c1ccc(O)c2O` as the molecule, how does the max response read?
A: 2.07% (inactive)

Q: With `FC(F)OC(Cl)C(F)(F)F` (stereo not drawn) as the molecule, how does the max response read?
A: -3.13% (inactive)

Q: With `CC[C@@H](C)[C@@H](N)C1=N[C@H](C(=O)N[C@@H](CC(C)C)C(=O)N[C@@H](CCC(=O)O)C(=O)N[C@@H](C(=O)N[C@@H]2CCCCNC(=O)[C@@H](CC(N)=O)NC(=O)[C@@H](CC(=O)O)NC(=O)[C@@H](Cc3cnc[nH]3)NC(=O)[C@@H](Cc3ccccc3)NC(=O)[C@@H]([C@H](C)CC)NC(=O)[C@@H](CCCN)NC2=O)[C@@H](C)CC)CS1` (X1-LE[d(aIle)][dK][dOrn][dI][dF][dH][dD][dN]; lactam 4-C) as the molecule, how does the max response read?
A: 17.8% (inactive) and -1.65% (inactive)

Q: For `C[C@@H]1NC(=O)[C@@H](N)CNC(=O)[C@H](C2CCNC(N)=N2)NC(=O)/C(=C/NC(N)=O)NC(=O)[C@H](CNC(=O)C[C@@H](N)CCCN)NC1=O` (stereo partly drawn), which max response is on record?
A: 0.778% (inactive) and -5.05% (inactive)

Q: Which max response does the source give for `CC(=NCc1ccccc1)c1ccccc1O` here?
A: -2.19% (inactive)

Q: For `Cn1cc(NC(=O)c2cc(NC(=O)c3cc(NC=O)cn3C)cn2C)cc1C(=O)NCCC(=N)N`, which max response is on record?
A: 6.22% (inactive)

Q: With `CCCCC[C@H](O)/C=C/[C@H]1[C@H](O)CC(=O)[C@@H]1C/C=C\CCCC(=O)O` as the molecule, how does the max response read?
A: 5.55% (inactive)

Q: With `Cc1ncc(COP(=O)(O)O)c(CN)c1O` as the molecule, how does the max response read?
A: -10.8% (inactive)

Q: With `NCC[C@H](O)C(=O)N[C@@H]1C[C@H](N)[C@@H](O[C@H]2O[C@H](CN)CC[C@H]2N)[C@H](O)[C@H]1O[C@H]1O[C@H](CO)[C@@H](O)[C@H](N)[C@H]1O` as the molecule, how does the max response read?
A: -1.8% (inactive)

Q: Which max response does the source give for `CC(C)(CO)[C@@H](O)C(=O)NCCCC(=O)O` here?
A: -4.37% (inactive)

Q: With `O=P(O)(O)OC[C@H](O)CO` as the molecule, how does the max response read?
A: -1.62% (inactive)

Q: For `CO[C@H]1C[C@H](O[C@@H]2/C(C)=C/C[C@@H]3C[C@@H](C[C@]4(CC[C@H](C)[C@@H](C5CCCCC5)O4)O3)OC(=O)[C@@H]3C=C(C)/C(=N/O)[C@H]4OC/C(=C\C=C\[C@@H]2C)[C@]43O)O[C@@H](C)[C@@H]1O`, which max response is on record?
A: -14.2% (inactive)

Q: Which max response does the source give for `C=C1[C@@H]2CC[C@@H](C2)C1(C)C` here?
A: -12.4% (inactive)

Q: For `C[C@@H]1C/C=C/C=C/C=C/C=C/[C@H](O[C@@H]2O[C@H](C)[C@@H](O)[C@H](N)[C@@H]2O)C[C@@H]2O[C@](O)(C[C@@H](O)C[C@H]3O[C@@H]3/C=C/C(=O)O1)C[C@H](O)[C@H]2C(=O)O`, which max response is on record?
A: 15.6% (inactive)

Q: Which max response does the source give for `C=CCN1CCCC1CNC(=O)c1cc(S(N)(=O)=O)cc(OC)c1OC` (stereo not drawn) here?
A: -2.17% (inactive)

Q: Which max response does the source give for `O=S(=O)(O)CCCS(=O)(=O)O` here?
A: 2.64% (inactive)

Q: For `CCCCC/C=C\CCC(=O)N[C@H]1[C@H](Oc2c3cc4cc2Oc2ccc(cc2Cl)[C@@H](O[C@@H]2O[C@H](CO)[C@@H](O)[C@H](O)[C@H]2NC(C)=O)[C@@H]2NC(=O)[C@H](NC(=O)[C@@H]4NC(=O)[C@H]4NC(=O)[C@@H](Cc5ccc(c(Cl)c5)O3)NC(=O)[C@H](N)c3ccc(O)c(c3)Oc3cc(O)cc4c3)c3ccc(O)c(c3)-c3c(O[C@H]4O[C@H](CO)[C@@H](O)[C@H](O)[C@@H]4O)cc(O)cc3[C@@H](C(=O)O)NC2=O)O[C@H](CO)[C@@H](O)[C@@H]1O`, which max response is on record?
A: -6.11% (inactive)

Q: For `CC(=O)NCCCS(=O)(=O)O`, which max response is on record?
A: 7.56% (inactive)

Q: Which max response does the source give for `Nc1ncnc2c1ncn2CCOCP(=O)(O)O` here?
A: -0.768% (inactive)

Q: Which max response does the source give for `COc1ccc(/C=N/NC(=O)c2ccncc2)c(C(=O)O)c1OC` here?
A: 9% (inactive)

Q: Which max response does the source give for `COC(=O)[C@@H](N)CS` here?
A: 0.957% (inactive)

Q: For `CC1CCC(NC(=O)N(CCCl)N=O)CC1` (stereo not drawn), which max response is on record?
A: 3.88% (inactive)

Q: With `CN1C(C(=O)Nc2ccccn2)C(=O)c2sc(Cl)cc2S1(=O)=O` (stereo not drawn) as the molecule, how does the max response read?
A: 11.6% (inactive)

Q: Which max response does the source give for `CC(C)=CCC/C(C)=C/CC/C(C)=C/CC/C=C(\C)CC/C=C(\C)CCC=C(C)C` here?
A: -7.41% (inactive) and 5.06% (inactive)
